Experimental data: PubChem BioAssay
Activity calls are given as the source filed them.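 The calls were made as follows, unless noted: active = inhibition of the reporter signal at or above 50%; inactive = inhibition below 50%.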 Where a SMILES comes first, the peptide text is derived from it. The star is where a group is joined. Boc = CC(C)(C)OC(=O)*

What was measured:
[1] = inhibitors of TNFa-induced NFkB p65 translocation, primary screen, imaging, HUVEC, MLSMR starter and 10KST1 sets (AID 438;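 active = inhibition above 20% together with a positive visual image hit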;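 also: compound added about 3h40 before a 20 min TNFalpha stimulation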;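 as to inhibition: signal is the nuclear over cytoplasmic p65 intensity ratio per well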); conditions: HUVEC TNFa-induced p65 nuclear translocation; cell count: measured here: nuclei count (cytotoxicity indicator), at 2.08 µM; inhibition: at 2 µM, stronger effect = higher value, 0% TNFa-plus-vehicle, 100% no-TNFa wells
[2] = reduction of polyQ htt aggregates in cells – imaging, exon1htt(103Q)mCFP cells, high-content imaging, primary screen (AID 483;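 active = visual image review flags a hit and inhibition of aggregation exceeds 20%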;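 also: compound exposure lasted 3 days before fixation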;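 as to nuclei count: percent of the per-plate median nuclei count of sample wells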); conditions: exon1htt(103Q)mCFP cell line, aggregate imaging, at 2 µM; inhibition of aggregation: stronger effect = higher value; nuclei count: measured here: cell count, toxicity
[3] = endothelial E-selectin expression blockers – imaging, HUVEC, immunofluorescence, MLSMR starter and 10KST1 sets, primary screen (AID 487;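 active = visually confirmed hit in the image check and inhibition above 20%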;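 as to inhibition: signal is fraction of cell area covered by stained E-selectin grains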;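 as to nuclei count: 100% = median nuclei count of all wells on the same plate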); conditions: HUVEC TNFalpha-induced E-selectin immunofluorescence imaging, at 2 µM; inhibition: stronger effect = higher value; nuclei count: measured here: cell number, toxicity
[4] = target: Voltage-gated potassium channel subunit beta-2 (Rattus norvegicus) (UniProt P62483); test: inhibitors of rat Kvbeta2 reductase activity – biochemical, NADPH fluorescence, primary screen (AID 622;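 active = fluorescence slope higher than the sample average by over 3 SD, cut at about -0.22 in these data, passing the limit was not always enough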;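 also: slope of raw intensity against log time taken from 70 to 1610 s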); conditions: recombinant KvBeta, 4-cyanobenzaldehyde reduction, at 10 µM, stronger effect = higher value
Sequence of Voltage-gated potassium channel subunit beta-2 (Rattus norvegicus) (P62483 whole entry, looked up): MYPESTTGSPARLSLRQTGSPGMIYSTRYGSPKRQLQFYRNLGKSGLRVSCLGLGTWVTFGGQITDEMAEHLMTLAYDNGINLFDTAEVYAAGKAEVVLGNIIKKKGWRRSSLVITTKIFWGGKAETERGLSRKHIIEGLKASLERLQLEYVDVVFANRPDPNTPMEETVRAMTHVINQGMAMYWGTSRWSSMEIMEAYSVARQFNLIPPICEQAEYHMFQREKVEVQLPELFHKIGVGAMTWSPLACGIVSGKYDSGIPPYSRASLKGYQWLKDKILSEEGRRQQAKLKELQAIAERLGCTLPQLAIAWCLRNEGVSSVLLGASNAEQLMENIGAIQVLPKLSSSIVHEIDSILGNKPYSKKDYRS

[5] = target: Voltage-gated potassium channel subunit beta-2 (Rattus norvegicus) (UniProt P62483); test: enhancers of rat Kvbeta2 NADPH turnover – biochemical, NADPH fluorescence, primary screen (AID 623;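 active = NADPH fluorescence slope more negative than the mean of all samples by about 3 SD, 99.7% confidence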;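 also: fluorescence intensity change per second fitted from 20 to 320 s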); conditions: Recombinant KvBeta, NADPH fluorescence decrease slope, 10 min; at 10 µM; stronger effect = lower value
[6] = target: Alpha-2C adrenergic receptor (Homo sapiens) (UniProt P18825); test: compounds altering alpha2C-coupled GIRK flux – cell-based, HEK293 alpha2C/GIRK1/2, thallium flux, primary screen (AID 624;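 active = fluorescence slope after compound addition differing from the mean of all screened samples at 99.7% confidence, in either direction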;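 also: slope of fluorescence ratio to pre-addition baseline per second over 15 to 24 s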); conditions: thallium flux BTC fluorescence, at 10 µM, actives lie on both sides
Sequence of Alpha-2C adrenergic receptor (Homo sapiens) (P18825 whole entry, looked up): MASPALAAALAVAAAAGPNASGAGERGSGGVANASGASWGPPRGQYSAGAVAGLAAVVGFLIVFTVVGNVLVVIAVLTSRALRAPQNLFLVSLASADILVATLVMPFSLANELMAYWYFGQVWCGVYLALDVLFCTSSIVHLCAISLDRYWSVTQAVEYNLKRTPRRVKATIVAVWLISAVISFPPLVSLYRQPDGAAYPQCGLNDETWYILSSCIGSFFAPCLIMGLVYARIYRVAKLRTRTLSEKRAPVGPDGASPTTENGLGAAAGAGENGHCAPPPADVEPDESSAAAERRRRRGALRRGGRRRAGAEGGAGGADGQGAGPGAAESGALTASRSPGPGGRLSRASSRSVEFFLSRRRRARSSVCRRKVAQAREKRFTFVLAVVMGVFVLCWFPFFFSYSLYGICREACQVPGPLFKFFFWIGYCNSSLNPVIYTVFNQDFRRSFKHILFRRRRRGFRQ

[7] = blockers of RIG-like receptor reporter activation – cell-based, Sendai virus stimulus, luciferase, 10K MLSCN set, TLR/RLR signaling modifier project, primary screen (AID 602276;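 active = inhibition at or above 50% at 10 µM; inactive = inhibition below 50%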;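 also: firefly luciferase from ISG56 promoter only with Renilla not read in this screen; 0% = Sendai virus plus DMSO and 100% = medium plus DMSO without virus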); conditions: HEK293 RL24 IRF3 luciferase reporter, at 10 µM, stronger effect = higher value
[8] = TLR3 IRF3 reporter activation blockers – cell-based, poly I:C stimulus, luciferase, 10K MLSCN set, primary screen (AID 602277); conditions: HEK293-TLR3 RL24 IRF3 luciferase reporter, at 10 µM, stronger effect = higher value

Row | SMILES | cell count [1] | inhibition [1] | inhibition of aggregation [2] | nuclei count [2] | inhibition [3] | nuclei count [3] | fluorescence slope [4] | NADPH fluorescence slope [5] | slope [6] | inhibition [7] | inhibition [8]
1 | CCCCn1cnc2c1c(=O)n(C)c(=O)n2C | 797 | -7.5% (inactive) | 25.6% (inactive) | 101% | -35.5% (inactive) | 119% | -0.374 (inactive) | -1.9e-05 (inactive) | 0.00541 (inactive) | -11.6% (inactive) | -3.57% (inactive)
2 | Cn1c(=O)c(=O)n(C)c2cc(S(=O)(=O)CCC(=O)N3CCOCC3)ccc21 | 773 | 0.9% (inactive) | 22.5% (inactive) | 93% | -79.8% (inactive) | 113% | -0.569 (inactive) | -1.9e-06 (inactive) | 0.00791 (inactive) | 8.53% (inactive) | 5.94% (inactive)
3 | CC(C)(C)SCCNC(=O)CSc1ccccc1 | 636 | -11% (inactive) | 8.5% (inactive) | 93% | -42.9% (inactive) | 78.7% | -0.586 (inactive) | -2.1e-05 (inactive) | 0.00555 (inactive) | -20.5% (inactive) | -23.4% (inactive)
4 | COc1cc(SC)ccc1C(=O)Nc1ccon1 | 461 | -10.3% (inactive) | -0.3% (inactive) | 93% | 20.1% (inactive) | 91.2% | -0.608 (inactive) | 2.8e-05 (inactive) | 0.00729 (inactive) | -57.7% (inactive) | -144% (inactive)
5 | CCCc1nnc(SCC(=O)N2CCOCC2)n1Cc1ccco1 | 660 | -2.2% (inactive) | -10.6% (inactive) | 96.5% | -0.5% (inactive) | 101% | -0.617 (inactive) | -5.1e-05 (inactive) | 0.0036 (inactive) | 19.5% (inactive) | 22.7% (inactive)
6 | CCCCC(O)(C(NC=O)C(=O)OC)C(F)(F)F (stereo not drawn) | 703 | -10.7% (inactive) | 12.7% (inactive) | 67.6% | -10.7% (inactive) | 113% | -0.489 (inactive) | 9.5e-07 (inactive) | 0.00464 (inactive) | 22% (inactive) | 16% (inactive)
7 | COc1ccccc1OCCCCNCCO | 493 | 9.1% (inactive) | -4.6% (inactive) | 103% | -80.3% (inactive) | 130% | -0.434 (inactive) | -3.7e-05 (inactive) | 0.00597 (inactive) | 1.66% (inactive) | 25.1% (inactive)
8 | COc1ccc(-n2c(Cc3cccn3C)nnc2SCC(=O)Nc2ccccc2)cc1 | 527 | -11.3% (inactive) | 6.5% (inactive) | 79.8% | -20.6% (inactive) | 116% | -0.55 (inactive) | -2.9e-05 (inactive) | 0.00572 (inactive) | 15.3% (inactive) | 36.7% (inactive)
9 | CCOC(=O)Cn1nc(-c2ccc(C)cc2)ccc1=O | 534 | -21% (inactive) | 31% (inactive) | 121% | -42.9% (inactive) | 108% | -0.393 (inactive) | -0.000149 (inactive) | 0.00747 (inactive) | -9.24% (inactive) | -5.48% (inactive)
10 | Cc1ccnc(NC(=O)CCC(=O)N(CC(=O)NC(C)(C)C)C2CCCC2)c1 | 603 | 1.7% (inactive) | -6.2% (inactive) | 113% | -105% (inactive) | 89.5% | -0.638 (inactive) | -1.4e-05 (inactive) | 0.00587 (inactive) | 9.05% (inactive) | 9.79% (inactive)
11 | O=C(CCNC(=O)c1ccc(Br)o1)NC1CCCC1 | 507 | -18.2% (inactive) | 35.3% (inactive) | 77.7% | -29.9% (inactive) | 87.3% | -0.365 (inactive) | -5e-05 (inactive) | 0.00549 (inactive) | 14.4% (inactive) | 13.1% (inactive)
12 | O=C1c2ccccc2C(=O)N1C/C=C/CN1C(=O)c2ccccc2C1=O | 480 | 7.4% (inactive) | 0.3% (inactive) | 107% | -12.9% (inactive) | 113% | -0.331 (inactive) | -1.5e-05 (inactive) | 0.007 (inactive) | 23.3% (inactive) | 18.7% (inactive)
13 | CCOC(=O)N1CCN(C(=O)CN(c2ccc(C)cc2)S(=O)(=O)c2c(C)noc2C)CC1 | 565 | -28.3% (inactive) | -13% (inactive) | 103% | -36.7% (inactive) | 108% | -0.617 (inactive) | 1.1e-05 (inactive) | 0.00556 (inactive) | 18.5% (inactive) | 30.7% (inactive)
14 | Cc1cc(Oc2ccccc2)nc(-c2ccccc2)n1 | 763 | 4.4% (inactive) | -2.1% (inactive) | 99.1% | 62.8% (active) | 70.6% | -0.484 (inactive) | -8.7e-05 (inactive) | 0.00573 (inactive) | -19.4% (inactive) | -47.5% (inactive)
15 | O=c1c2c(-c3ccccc3)csc2nc2n1CCC2 | 518 | -18.3% (inactive) | -0.8% (inactive) | 87% | 20.1% (inactive) | 144% | -0.588 (inactive) | -8.9e-06 (inactive) | 0.00513 (inactive) | -15.3% (inactive) | 1.9% (inactive)
16 | Cn1c(C(=O)NCCCN2CCCCCC2)cc2c(=O)n(C)c3ccccc3c21 | 653 | 5.5% (inactive) | -31.5% (inactive) | 76.6% | -33.1% (inactive) | 101% | -0.639 (inactive) | -4.1e-06 (inactive) | 0.00675 (inactive) | 72.2% (active) | 79% (active)
17 | COc1cc2c(cc1NC(=O)CN1CCN(S(=O)(=O)c3ccc(F)cc3)CC1)oc1ccccc12 | 583 | -2.4% (inactive) | -2.8% (inactive) | 95.8% | -33.6% (inactive) | 88.8% | -0.364 (inactive) | 1.3e-05 (inactive) | 0.0037 (inactive) | 2.2% (inactive) | 30.3% (inactive)
18 | CC(C)CC(NC(=O)OC(C)(C)C)C(=O)NC(C(=O)N1CCCC1C(N)=O)C(C)C (stereo not drawn) (Boc-Leu-Val-Pro-NH2; configuration not given here) | 662 | 8.7% (inactive) | -4% (inactive) | 100% | 62.5% (inactive) | 89.1% | -0.485 (inactive) | -2.7e-05 (inactive) | 0.00542 (inactive) | 4.38% (inactive) | 20.6% (inactive)
19 | COc1cc(NC(=O)Nc2cccc(Cl)c2)c(OC)cc1NC(=O)CN1CCCCC1 | 709 | -15.2% (inactive) | 1% (inactive) | 126% | -45.1% (inactive) | 132% | -0.407 (inactive) | -4e-05 (inactive) | 0.00392 (inactive) | 14.5% (inactive) | -1.73% (inactive)
20 | COc1ccc(OC)c(NC(=O)CCNS(=O)(=O)c2cccs2)c1 | 662 | 7.1% (inactive) | 5.1% (inactive) | 81.4% | -74.4% (inactive) | 91.1% | -0.533 (inactive) | 3.3e-05 (inactive) | 0.00666 (inactive) | 14.1% (inactive) | 24.2% (inactive)
21 | CN1CCN(CC(=O)N2c3ccccc3C(C)(c3ccccc3)CC2(C)C)CC1 (stereo not drawn) | 352 | 2.9% (inactive) | -16.5% (inactive) | 74.1% | -183% (inactive) | 146% | -0.353 (inactive) | -6.8e-07 (inactive) | 0.00483 (inactive) | 35.9% (inactive) | 26.8% (inactive)
22 | CC1Cc2nc(SCC(=O)Nc3ccccc3F)n(C)c(=O)c2S1 (stereo not drawn) | 385 | 4.4% (inactive) | -9.2% (inactive) | 98.4% | -15% (inactive) | 113% | -0.505 (inactive) | -2.1e-05 (inactive) | 0.00529 (inactive) | 10.7% (inactive) | 3.28% (inactive)
23 | CC12COC3(C(=O)Nc4ccc(Cl)cn4)CC1CCC32C (stereo not drawn) | 773 | -8% (inactive) | 16.9% (inactive) | 85.1% | -32.6% (inactive) | 102% | -0.395 (inactive) | -5.6e-05 (inactive) | 0.00598 (inactive) | -1.35% (inactive) | 10.2% (inactive)
24 | COCCn1c(SCC(=O)Nc2cccc(OC)c2)nnc1-c1ccccc1 | 690 | 2.1% (inactive) | 6.3% (inactive) | 96.7% | -16% (inactive) | 117% | -0.492 (inactive) | -3.1e-05 (inactive) | 0.00579 (inactive) | -0.479% (inactive) | 19.1% (inactive)
25 | CC1CCC(NC(=O)Cn2ncc3ccccc32)CC1 (stereo not drawn) | 728 | -3.7% (inactive) | -13.1% (inactive) | 118% | -59.2% (inactive) | 106% | -0.577 (inactive) | -4.8e-05 (inactive) | 0.00746 (inactive) | -43.1% (inactive) | -111% (inactive)
26 | Cc1nc2ncnn2c(C)c1CCC(=O)NCCCN1CCN(c2cccc(Cl)c2)CC1 | 352 | -2% (inactive) | -0.5% (inactive) | 99.1% | -40.4% (inactive) | 107% | -0.505 (inactive) | -5.1e-05 (inactive) | 0.0065 (inactive) | 4.7% (inactive) | 16.9% (inactive)
27 | CCCn1cc(SCC(N)=O)c2ccccc21 | 743 | -8% (inactive) | -1.3% (inactive) | 107% | -33.9% (inactive) | 113% | -0.382 (inactive) | -6.4e-06 (inactive) | 0.00614 (inactive) | 13.5% (inactive) | 27.7% (inactive)
28 | COc1ccc(NC(=O)c2cc(C(C)C)on2)c(OC)c1 | 568 | -11.1% (inactive) | 33.2% (inactive) | 100% | 7.6% (inactive) | 107% | -0.576 (inactive) | -1.2e-05 (inactive) | 0.00755 (inactive) | -35.5% (inactive) | -63.9% (inactive)
